Measured values as given in PubChem BioAssay (NCATS).
Several values for one entry are separate records, joined by “and”; a condition that tells them apart may be missing. Equal entries are not always repeated. Values without a mark were called inactive. Results filed as inconclusive are left out. Activity calls are given as the source filed them. Unless noted, the call rests on the fitted dose curve; in most records, active means well fitted inhibition curve with a large enough effect; inconclusive means small, poorly fitted or top-dose-only effect; inactive means flat fitted curve, though single readings scatter.

test system: not listed separately; experiment: Drug repurposing screens with cells derived from glioblastoma tumor samples (AID 1345199); details: GBM patient neurospheres viability, ATP luminescence, 48 h; tumour line A; further: nearly all actives have a fitted effect of over 40% in size; further: potency means the concentration at half of the fitted maximal effect; on activity, negative = cell killing: on the % scale 0 is the no-effect control and ±100 the full control effect
Procedure, shortened: (§1)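 Four patient lines of CD133+ GBM neurospheres were screened at several concentrations; hits were retested in those lines plus three slower-growing GBM lines, using 48-hour treatment and ATP-based viability.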

SMILES | Potency
Nc1c2ccccc2nc2ccccc12 | 25.1 µM (active)
CC1CC(=O)NN=C1c1ccc(NCC(C)(C)NCC(O)COc2cc(Cl)ccc2C#N)cc1 (configuration not stated) | 1.78 µM (active)
Oc1ccc(CCNCCCCCCNCCc2ccccc2)cc1O | 17.8 µM (active)
CC(=O)Oc1ccc(C2(c3ccc(OC(C)=O)cc3)Oc3ccccc3NC2=O)cc1 | 22.4 µM (active)
O=C(Nc1ccc(S(=O)(=O)N2CCOCC2)cc1)c1cc(Cl)ccc1NS(=O)(=O)c1ccc(Cl)s1 | 6.31 µM (active)
Nc1cccc2c(N)cccc12 | 15.8 µM (active)

test system: astro; experiment: as above; details: viability, ATP luminescence, 48 h; series mostly up to 45.9 µM; activity, negative = cell killing: at the top concentration
Procedure, shortened: as §1

SMILES | activity, negative = cell killing | Potency
CC(C)C[C@H](NC(=O)CNC(=O)[C@H](Cc1ccc(O)cc1)NC(=O)[C@H](CO)NC(=O)[C@H](Cc1c[nH]c2ccccc12)NC(=O)[C@H](Cc1cnc[nH]1)NC(=O)[C@@H]1CCC(=O)N1)C(=O)N[C@@H](CCCN=C(N)N)C(=O)N1CCC[C@H]1C(=O)NCC(N)=O (stereo in doubt) | -3.33% | 
Cc1cc(OCCOCC[N+](C)(C)Cc2ccccc2)ccc1C(C)(C)CC(C)(C)C |  | 15.8 µM (active)
O=C(O)CNC(=O)CNC(=O)CNC(=O)CSC(=O)c1ccccc1 | 0.771% | 
Nc1c2ccccc2nc2ccccc12 |  | 10 µM (active)
CN1CCC(Nc2ncc3ncnc(Nc4ccc(F)c(Cl)c4)c3n2)CC1 |  | 17.8 µM (active)
CC1CC(=O)NN=C1c1ccc(NCC(C)(C)NCC(O)COc2cc(Cl)ccc2C#N)cc1 (configuration not stated) | 3.59% | 
C[N+](C)(C)CCO |  | inactive
O=S(=O)(O)c1ccc2nc(-c3ccccc3)[nH]c2c1 | -13.8% | 
C[C@H](CN1CCCC1)C(=O)c1ccc(C(F)(F)F)cc1 | -17.1% | 
CC(C(O)c1ccccc1)N(C)CCOC(c1ccccc1)c1ccccc1 (configuration not stated) | -26.6% | 
CC(NCCC(c1ccccc1)c1ccccc1)c1ccccc1 (configuration not stated) |  | 25.1 µM (active)
Oc1ccc(CCNCCCCCCNCCc2ccccc2)cc1O | -22.6% | 
CCCCCCCCCCCCCC[N+](C)(C)C |  | 10 µM (active)
CCCCCCCCCCCCCCCCCCNC(=O)OC1CCN(C(=O)OC[C@H](COC(=O)N(Cc2cccc[n+]2CC)C(=O)c2ccccc2OC)OC)CC1 |  | 10 µM (active)
CCN(CC)CCNC(=O)c1ccc(NS(C)(=O)=O)cc1 | -12.8% | 
CCN(CC)CCOc1ccc(/C(=C(\Cl)c2ccccc2)c2ccccc2)cc1 |  | 17.8 µM (active)
NC(N)=NCCCCN=C(N)N | -4.92% | 
Cc1c(C)c2c(c(C)c1OC(=O)CCC(=O)OCCO)CC[C@@](C)(CCC[C@H](C)CCC[C@H](C)CCCC(C)C)O2 |  | 12.6 µM (active)
CC(C)(C)c1ccc(O)c(O)c1 | -26.9% [at 91.6 µM] | 
O=C(Nc1ccc(S(=O)(=O)N2CCOCC2)cc1)c1cc(Cl)ccc1NS(=O)(=O)c1ccc(Cl)s1 |  | 31.6 µM (active)
CO[C@@H]1[C@@H](OC)[C@H](C)[C@@](O)(CC(=O)O)O[C@H]1[C@H](C)[C@H]1O[C@@]2(CC[C@@](C)([C@H]3CC[C@@](C)([C@@H]4O[C@@H]([C@H]5O[C@](C)(O)[C@H](C)C[C@@H]5C)C[C@@H]4OC4C[C@H](OC)[C@@H](OC)[C@H](C)O4)O3)O2)C[C@H](O)[C@H]1C (some centres not stated) |  | 1.58 µM (active)
Nc1cccc2c(N)cccc12 | 1.42% [at 91.6 µM] | 

target: Nuclear receptor subfamily 1 group I member 2 (Rattus norvegicus) (UniProt Q9R1A7); experiment: qHTS assay for small molecule activators of the rat pregnane X receptor (rPXR) signaling pathway (AID 651751; call rule not given here; further: 0% is about no effect); details: rPXR reporter cells, luciferase (One-Glo), 24 h
Sequence (Q9R1A7 whole entry, looked up): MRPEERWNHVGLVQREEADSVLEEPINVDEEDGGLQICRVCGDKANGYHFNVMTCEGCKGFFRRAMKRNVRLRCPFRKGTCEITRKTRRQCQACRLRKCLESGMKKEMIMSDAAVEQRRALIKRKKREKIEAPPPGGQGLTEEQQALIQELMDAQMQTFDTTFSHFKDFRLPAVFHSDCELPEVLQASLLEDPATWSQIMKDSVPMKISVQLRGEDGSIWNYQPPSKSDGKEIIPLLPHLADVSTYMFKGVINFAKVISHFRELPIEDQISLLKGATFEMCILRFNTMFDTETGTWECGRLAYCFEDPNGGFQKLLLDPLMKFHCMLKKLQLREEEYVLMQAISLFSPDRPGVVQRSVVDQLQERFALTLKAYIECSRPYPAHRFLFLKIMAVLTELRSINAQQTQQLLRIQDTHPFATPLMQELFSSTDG

SMILES | max response
O=C(Nc1ccc(Cl)cc1)Nc1ccc(Cl)c(Cl)c1 | -12.4%
OCc1c[nH]c2ccccc12 | 0.925%
CC(C)(C)c1ccc(O)c(O)c1 | -0.177% and 2.15%
Nc1cccc2c(N)cccc12 | -7.42% and 6.55%
